# Assay results published in the supplement of paper PMC3334620.
# The full ranking holds about 33,000 sequences; the median of “E-score (-0.5 to 0.5)” is about -0.054, and the highest 2% start at about 0.35. The list comes from a sample in which the highest values are over-represented; it also holds similar and randomly drawn sequences.
# Molecular target: T1, Stb5 (UniProt P38699)
# T1 sequence: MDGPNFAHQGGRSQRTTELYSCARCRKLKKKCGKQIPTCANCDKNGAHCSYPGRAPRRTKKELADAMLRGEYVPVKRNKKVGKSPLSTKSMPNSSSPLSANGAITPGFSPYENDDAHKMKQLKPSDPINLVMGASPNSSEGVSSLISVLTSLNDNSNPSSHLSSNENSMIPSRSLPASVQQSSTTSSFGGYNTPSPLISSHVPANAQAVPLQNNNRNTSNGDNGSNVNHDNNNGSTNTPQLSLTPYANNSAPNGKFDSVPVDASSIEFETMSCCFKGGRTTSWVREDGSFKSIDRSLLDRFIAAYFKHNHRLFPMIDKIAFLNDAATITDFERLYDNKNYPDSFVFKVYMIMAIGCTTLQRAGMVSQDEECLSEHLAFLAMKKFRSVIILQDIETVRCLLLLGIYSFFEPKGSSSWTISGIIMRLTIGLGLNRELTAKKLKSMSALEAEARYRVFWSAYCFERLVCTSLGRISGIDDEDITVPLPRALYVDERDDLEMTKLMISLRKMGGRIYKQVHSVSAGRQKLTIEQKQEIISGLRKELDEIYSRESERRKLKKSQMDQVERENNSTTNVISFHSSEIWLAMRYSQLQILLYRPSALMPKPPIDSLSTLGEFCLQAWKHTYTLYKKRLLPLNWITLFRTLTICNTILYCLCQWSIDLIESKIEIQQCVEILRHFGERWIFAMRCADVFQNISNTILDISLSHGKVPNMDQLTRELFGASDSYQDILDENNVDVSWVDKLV
# Test: PBM E-score (8-mer binding enrichment) (E-score (-0.5 to 0.5)); higher = stronger / more preferred TF binding
# Conditions: protein concentration: 200 nM; construct: GST-full length
# Experimental: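 Universal 'all 10-mer' protein binding microarrays (Agilent AMADID 015681) probed with GST-tagged S. cerevisiae TFs (full-length or DBD) made by in vitro transcription/translation (PURExpress), about 100-200 nM. Bound TF was detected with fluorescent anti-GST. Each ungapped 8-mer (which stands for itself and its reverse complement) is scored by the PBM enrichment score (E-score), a modified Wilcoxon-Mann-Whitney statistic from -0.5 to +0.5, computed with the Universal PBM Analysis Suite. Scale: above 0.35 generally sequence-specific binding.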
row,Sequence,PBM E-score
1,GAAACCCC,0.353
2,AAAAGCCT,-0.122
3,AGCGGACA,0.393
4,AGCCGTTA,0.0306
5,CCTCCGGA,0.219
6,GGCACCCA,-0.036
7,AAGACTAG,-0.389
8,CGCGGTAA,0.343
9,TCACCGGA,0.343
10,ATACATTC,-0.228
11,AGCCGCCG,0.215
12,CTGCTAAA,0.00756
13,CGGCAGTC,0.11
14,AGGCCCTA,-0.0592
15,CACGCCGA,0.133
16,ACGGCGAC,0.264
17,CGCACGAA,-0.0424
18,GCCGACAC,0.239
19,TATGCACA,-0.16
20,GGCCCGCC,0.303
21,CGGAGGTC,0.122
22,ACGGCACA,0.0761

row,Sequence,PBM E-score
1,CCACACGC,-0.0412
2,TAGTGGCA,-0.0544
3,CCTGAGCG,-0.0867
4,ACCTCCAG,-0.188
5,CACCGAAG,0.253
6,AATGACCT,-0.0215
7,GCCGGACA,0.401
8,GGCCACGA,0.111
9,AGCGGTTC,0.0808
10,CATGCCCG,0.122
11,AGCGAGAC,-0.0631
12,AGCTGTTC,-0.207
13,GCGTCGGA,0.345
14,AGTCGGAG,0.302
15,CGCCCGAC,0.33
16,AGGCCGAC,0.406
17,CCGACAGC,0.341
18,CCATGCAA,-0.00387
19,CGGATCTC,0.103
20,ACCGGCGT,0.365
21,CGCCGGAC,0.396
22,AATGGCAT,0.0389

row,Sequence,PBM E-score
1,ACCGCTCG,0.357
2,CTTACCGC,0.193
3,AAACGAGC,-0.209
4,GAACCGGC,0.213
5,CGGGCCGC,0.195
6,GGTGCTCA,0.0877
7,CGTTCCGC,0.226
8,GCCCCCCC,-0.161
9,CGCATCTC,-0.00684
10,AGGCCACC,-0.188
11,AATCCCGT,0.419
12,AAAAAGTC,0.175
13,CGTTACCA,-0.112
14,AACACCGA,0.479
15,CGGTGTTC,0.399
16,AGGTACTA,0.16
17,ACGGAGAC,0.272
18,AGCTGGTC,-0.26
19,CGGTGTGA,0.441
20,AGTCCGAT,0.414
21,GGGGTGTA,0.178
22,TACTCCGA,0.234

row,Sequence,PBM E-score
1,GGGGGGTA,0.0523
2,AACCGGAG,0.302
3,ATCAAAGA,-0.248
4,AAACTCCG,0.463
5,AACCCGCG,0.231
6,AAAATATT,0.114
7,CATTGAGC,-0.032
8,AGCCGACG,0.232
9,GGGAGTCA,-0.163
10,ATTATTGG,0.0592
11,GCGCGGAC,0.292
12,ACCGCGGA,0.358
13,CGCAAAGA,0.016
14,CAACACTG,-0.305
15,AATCTCCT,-0.0106
16,GTCCGCAA,0.196
17,ATATCCGG,0.294
18,CGGGCCTA,0.437
19,GACCTCTC,-0.126
20,ACCGGCGC,0.336
